Reference: PubChem BioAssay (Tox21)
Results filed as inconclusive are left out. The source made the active and inactive calls. Unless noted, calls come from the whole dose curve; as a rule, active = well fitted curve in the direction sought with a large enough effect in the repeat runs; inconclusive = weak or mixed curves; inactive = no such curve, though single readings can be large; an effect the other way counts as inactive or inconclusive.

Tests used:
[1] = qHTS assay to identify small molecule agonists of the peroxisome proliferator-activated receptor delta (PPARd) signaling pathway - cell viability counter screen (AID 743211); note: nearly all actives have a fitted effect of over 55% in size
Summary of the method: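 Tox21 library compounds, delivered in DMSO, were incubated 17 h with PPARd-bla HEK293H cells; cytotoxicity was taken from CellTiter-Glo luminescence read 30 min after reagent addition.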

[2] = qHTS assay to identify small molecule antagonists of the peroxisome proliferator-activated receptor delta (PPARd) signaling pathway - cell viability counter screen (AID 743213); note: nearly all actives have a fitted effect of over 50% in size
Summary of the method: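 In this counter screen, HEK293H cells carrying a UAS-beta-lactamase reporter are co-treated with test compounds and 300 nM L165041 (final) for 17 h at 37 C; cell viability is quantified by CellTiter-Glo luminescence.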

[3] = target: Bile acid receptor (Homo sapiens) (UniProt Q96RI1); experiment: qHTS assay to identify small molecule antagonists of the farnesoid-X-receptor (FXR) signaling pathway (AID 743217; active = well fitted inhibition curve with a large enough effect in the signal ratio in the repeat runs, not every such curve was filed as active; the % refers to the signal ratio)
Summary of the method: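 Test compounds are pin-transferred onto FXR-bla HEK 293T cells, then chenodeoxycholic acid is added at 50 uM final. After 16 h at 37 °C, LiveBLAzer B/G substrate is applied for 2 h at room temperature and fluorescence read.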

[4] = qHTS assay to identify small molecule agonists of the farnesoid-X-receptor (FXR) signaling pathway - cell viability counter screen (AID 743218); note: nearly all actives have a fitted effect of over 45% in size
Summary of the method: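 Quantitative HTS counter screen measuring ATP-based viability via CellTiter-Glo luminescence in HEK 293T cells carrying a UAS-driven beta-lactamase reporter, after 16 h compound exposure at 37 C.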

[5] = target: Bile acid receptor (Homo sapiens) (UniProt Q96RI1); experiment: qHTS assay to identify small molecule agonists of the farnesoid-X-receptor (FXR) signaling pathway (AID 743220; active = well fitted activation curve with a large enough effect in the signal ratio in the repeat runs, not every such curve was filed as active; the % refers to the signal ratio)
Summary of the method: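 FXR-UAS-bla HEK 293T cells carrying a UAS-driven beta-lactamase reporter were plated for 5 h at 37C/5% CO2, then exposed to DMSO-dissolved Tox21 10K compounds for 16 h at 37C. A LiveBLAzer B/G FRET substrate was loaded for 2 h at room temperature before fluorescence reading.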

[6] = qHTS assay to identify small molecule antagonists of the farnesoid-X-receptor (FXR) signaling pathway - cell viability counter screen (AID 743221; active = well fitted cell-killing curve with a large enough effect in the repeat runs, not every such curve was filed as active; note: nearly all actives have a fitted effect of over 50% in size)
Summary of the method: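 Cytotoxicity is taken from ATP luminescence (CellTiter-Glo, 30 min, room temperature) in FXR-bla HEK 293T cells previously incubated 16 h at 37 C with compound and chenodeoxycholic acid at 50 uM final.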

[7] = target: Vitamin D3 receptor (Homo sapiens) (UniProt P11473); experiment: qHTS assay to identify small molecule agonists of the vitamin D receptor (VDR) signaling pathway (AID 743222; calls by dose curve)
Summary of the method: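 Tox21 cell reporter format: VDR-bla line, 16 h compound exposure in 5% CO2 at 37C, then fluorescence intensity after 2 h with LiveBLAzer B/G FRET substrate.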

[8] = target: Vitamin D3 receptor (Homo sapiens) (UniProt P11473); experiment: qHTS assay to identify small molecule antagonists of the vitamin D receptor (VDR) signaling pathway (AID 743223; active = well fitted inhibition curve with a large enough effect in the signal ratio in the repeat runs, not every such curve was filed as active; the % refers to the signal ratio)
Summary of the method: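 Quantitative HTS in VDR-bla reporter cells stimulated with 1alpha,25-dihydroxyvitamin D3, 3 nM final. Compound exposure 16 h, 37C, 5% CO2. Read-out: beta-lactamase FRET substrate fluorescence, 2 h RT.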

[9] = qHTS assay to identify small molecule agonists of the vitamin D receptor (VDR) signaling pathway - cell viability counter screen (AID 743224); note: series mostly up to about 63 µM; nearly all actives have a fitted effect of over 50% in size
Summary of the method: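 CellTiter-Glo viability readout on VDR-bla cells, measured after 16 h of compound treatment at 37C in the same wells.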

[10] = qHTS assay to identify small molecule antagonists of the vitamin D receptor (VDR) signaling pathway - cell viability counter screen (AID 743225); note: nearly all actives have a fitted effect of over 50% in size
Summary of the method: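 Same-well multiplex: following 16 h treatment of HEK 293T cells carrying a UAS-driven beta-lactamase reporter with compound and agonist (3 nM final), and a 2 h FRET substrate step, CellTiter-Glo was added and luminescence read after 30 min.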

[11] = qHTS assay to identify small molecule agonists of the NFkB signaling pathway (AID 1159509; active = well fitted curve in the direction sought with a large enough effect in the signal ratio in the repeat runs, not every such curve was filed as active; the % refers to the signal ratio; note: series mostly up to about 61 µM)
Summary of the method: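 Beta-lactamase reporter assay run in quantitative high-throughput format on an NF-kB-responsive ME-180 line, with 5 hr compound treatment and a FRET-based blue/green fluorescence readout.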

[12] = qHTS assay to identify small molecule agonists of the endoplasmic reticulum stress response signaling pathway (AID 1159516; active = well fitted activation curve with a large enough effect in the signal ratio in the repeat runs, not every such curve was filed as active; the % refers to the signal ratio)
Summary of the method: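 Fluorescence at 460 and 530 nm (405 nm excitation) reports beta-lactamase from an ER stress response element in HeLa cells treated 5 hr at 37 C.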

[13] = qHTS assay to identify small molecule agonists of the endoplasmic reticulum stress response signaling pathway - cell viability counter screen (AID 1159517; calls by dose curve)
Summary of the method: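 After overnight attachment, ESRE-bla HeLa cells were treated with Tox21 library compounds for 5 hr. CellTiter-Glo luminescence, read 30 min post-addition at room temperature, reported viability.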

[14] = qHTS assay to identify small molecule antagonists of the retinoid-related orphan receptor gamma (ROR-gamma) signaling pathway - cell viability counter screen (AID 1159520); note: nearly all actives have a fitted effect of over 50% in size
Summary of the method: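 Cytotoxicity was read from cellular ATP (CellTiter-Glo luminescence) after 16 hr at 37 C with 1 uM doxycycline induction. The inducer was added 2 hr after compound transfer to Tet-on ROR gamma CHO cells.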

[15] = target: Nuclear receptor ROR-gamma (Homo sapiens) (UniProt P51449); experiment: qHTS assay to identify small molecule antagonists of the retinoid-related orphan receptor gamma (ROR-gamma) signaling pathway (AID 1159521)
Summary of the method: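 Inducible-expression reporter assay: doxycycline (1 uM final) switched on RORγ in CHO cells bearing a ROR response element-luciferase construct, with test compounds present from 2 h beforehand. Decreased luminescence after 16 h defined antagonist activity.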

[16] = qHTS assay to identify small molecule agonists of the AP-1 signaling pathway (AID 1159526; calls by dose curve)
[17] = qHTS assay to identify small molecule agonists of the AP-1 signaling pathway - cell viability counter screen (AID 1159525; calls by dose curve; note: nearly all actives have a fitted effect of over 55% in size)
Summary of the method: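 Intracellular ATP by Cell Titer Glo luminescence (30 min, RT) in the same ME-180 AP-1-bla wells after the 5 h compound exposure at 37 °C. Normalised to tetra n-octyl ammonium bromide and DMSO controls.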

[18] = target: Peroxisome proliferator-activated receptor delta (Homo sapiens) (UniProt Q03181); experiment: qHTS assay to identify small molecule antagonists of the peroxisome proliferator-activated receptor delta (PPARd) signaling pathway (AID 743215; active = well fitted inhibition curve with a large enough effect in the signal ratio in the repeat runs, not every such curve was filed as active; the % refers to the signal ratio;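 note: cells stimulated with agonist L165041 at 300 nM final during compound exposure; series mostly up to about 62 µM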)
Summary of the method: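 Here, a reporter line (HEK293H, beta-lactamase under a UAS) measures PPARd signaling. Compounds are tested against agonist L165041 at 300 nM final concentration over 17 h at 37 C, with fluorescence read after substrate.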

[19] = target: Peroxisome proliferator-activated receptor delta (Homo sapiens) (UniProt Q03181); experiment: qHTS assay to identify small molecule agonists of the peroxisome proliferator-activated receptor delta (PPARd) signaling pathway (AID 743212; calls by dose curve;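 note: HEK293H cells with PPARd UAS beta-lactamase reporter GeneBLAzer system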)
Summary of the method: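 Steps: seed PPARd-bla HEK293H cells; incubate 5 h, 37 C, 5% CO2; add compounds in DMSO; incubate, 37 C; add LiveBLAzer B/G FRET substrate; hold 2 h at room temperature; measure fluorescence.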

Measured: Potency

Chain of Peroxisome proliferator-activated receptor delta (Homo sapiens) (Q03181 whole entry, looked up): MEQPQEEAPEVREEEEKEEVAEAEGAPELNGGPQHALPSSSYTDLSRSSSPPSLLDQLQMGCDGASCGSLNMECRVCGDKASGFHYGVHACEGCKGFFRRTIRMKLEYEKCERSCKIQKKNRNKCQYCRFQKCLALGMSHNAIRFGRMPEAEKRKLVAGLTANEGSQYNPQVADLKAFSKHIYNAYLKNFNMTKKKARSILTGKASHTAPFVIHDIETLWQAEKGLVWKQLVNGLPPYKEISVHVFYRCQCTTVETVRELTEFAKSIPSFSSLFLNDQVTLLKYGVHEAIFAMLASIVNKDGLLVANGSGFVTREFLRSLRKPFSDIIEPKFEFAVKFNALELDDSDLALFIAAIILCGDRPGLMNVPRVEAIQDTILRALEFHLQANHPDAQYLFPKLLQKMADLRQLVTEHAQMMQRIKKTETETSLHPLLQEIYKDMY
Chain of Bile acid receptor (Homo sapiens) (Q96RI1 whole entry, looked up): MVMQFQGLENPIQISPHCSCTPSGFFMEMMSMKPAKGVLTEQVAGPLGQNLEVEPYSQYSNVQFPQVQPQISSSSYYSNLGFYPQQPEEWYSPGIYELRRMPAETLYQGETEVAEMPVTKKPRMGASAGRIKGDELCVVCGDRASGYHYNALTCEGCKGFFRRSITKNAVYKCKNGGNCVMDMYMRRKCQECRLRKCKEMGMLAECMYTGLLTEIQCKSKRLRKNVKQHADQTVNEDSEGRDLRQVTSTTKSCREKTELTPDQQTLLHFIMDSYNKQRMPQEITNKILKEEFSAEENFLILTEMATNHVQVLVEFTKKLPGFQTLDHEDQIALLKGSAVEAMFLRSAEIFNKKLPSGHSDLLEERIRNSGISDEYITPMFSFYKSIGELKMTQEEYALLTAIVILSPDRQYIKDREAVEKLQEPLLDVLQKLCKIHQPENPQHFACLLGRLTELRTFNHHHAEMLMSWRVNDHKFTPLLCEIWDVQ
Chain of Vitamin D3 receptor (Homo sapiens) (P11473 whole entry, looked up): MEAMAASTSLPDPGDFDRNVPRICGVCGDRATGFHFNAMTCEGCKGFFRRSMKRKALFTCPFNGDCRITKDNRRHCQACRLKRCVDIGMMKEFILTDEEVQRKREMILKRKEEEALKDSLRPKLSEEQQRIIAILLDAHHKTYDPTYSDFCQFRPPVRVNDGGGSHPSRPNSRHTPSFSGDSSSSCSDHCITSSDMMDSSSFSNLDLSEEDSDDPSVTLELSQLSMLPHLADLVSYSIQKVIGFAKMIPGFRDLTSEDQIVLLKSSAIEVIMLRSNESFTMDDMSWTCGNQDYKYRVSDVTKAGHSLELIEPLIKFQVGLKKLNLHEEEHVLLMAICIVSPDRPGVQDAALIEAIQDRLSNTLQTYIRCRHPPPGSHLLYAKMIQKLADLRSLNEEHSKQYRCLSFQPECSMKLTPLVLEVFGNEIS

COc1ccc2c(c1)CCCC2=O
not listed: [17] | [18] | [19]
inactive: all other assays above

O=C(O)CCCl
not listed: [2] | [3] | [5] | [8] | [9] | [18] | [19]
inactive: all other assays above

Oc1ccc(C2CNCCc3c2cc(O)c(O)c3Cl)cc1 (stereo not drawn)
not listed: [3] | [5] | [9] | [17] | [18] | [19]
inactive: all other assays above

CCOC(=O)Nc1ccc(NCc2ccc(F)cc2)nc1N
not listed: [3] | [5] | [8] | [19]
inactive: all other assays above

OC1CCCCC1c1ccccc1 (stereo not drawn)
not listed: [3] | [5] | [13]
inactive: all other assays above

CCCC(=O)O[C@]1(C(=O)CO)CC[C@H]2[C@@H]3CCC4=CC(=O)CC[C@]4(C)[C@H]3[C@@H](O)C[C@@]21C
not listed: [2] | [3] | [5] | [8]
inactive: all other assays above

CCCN(CCC)CCc1cccc2c1CC(=O)N2
not listed: [3] | [5] | [7] | [8] | [9]
inactive: all other assays above

c1cnc(N2CCN(Cc3ccc4c(c3)OCO4)CC2)nc1
not listed: [3] | [4] | [5] | [9] | [10]
inactive: all other assays above

CCOC(=O)CCC(C)=O
not listed: [13]
inactive: all other assays above

CCCCC/C=C\CCC=O
not listed: [3] | [5] | [9] | [18] | [19]
inactive: all other assays above

CCOC(=O)c1c(C)n(C)c2ccc(O)cc12
not listed: [9] | [18] | [19]
inactive: all other assays above
